In PubChem BioAssay (NCI):
Compounds without any hit were thinned out: in the full panel of roughly 79,000, 15% have a hit. Values without a mark were called inactive. Activity calls are given as the source filed them. No stated cut-off is given here; in the data, active means growth inhibition above about 70%; inactive means the rest.

How the values were obtained:
[1] = NCI Yeast Anticancer Drug Screen. Data for the rad50 strain (AID 155);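 further: 0% = growth of vehicle-only cultures of the same strain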; conditions: S. cerevisiae rad50 strain growth inhibition; at 50.0 µM; stronger effect = higher value
Method in brief: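 Compounds were tested on a yeast strain with an engineered DNA damage repair alteration; the reported value is growth inhibition normalised to vehicle treatment.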

[2] = NCI Yeast Anticancer Drug Screen. Data for the mec2-1 strain (AID 157); conditions: S. cerevisiae mec2-1 strain, at 50.0 µM, stronger effect = higher value
Method in brief: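 Each compound was tested on mec2-1 yeast, a strain altered in DNA damage repair or cell cycle control. Growth inhibition is reported relative to vehicle.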

[3] = NCI Yeast Anticancer Drug Screen. Data for the sgs1 mgt1 strain (AID 161);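 further: 0% = growth of cultures given vehicle only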; conditions: S. cerevisiae sgs1 mgt1 strain, at 50.0 µM, stronger effect = higher value
Method in brief: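 Read-out: growth inhibition vs vehicle controls. Cells: mutant yeast strain deficient in DNA damage repair.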

[4] = NCI Yeast Anticancer Drug Screen. Data for the cln2 rad14 strain (AID 165);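 further: 0% = growth equal to vehicle treated cultures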; conditions: S. cerevisiae cln2 rad14 strain, at 50.0 µM, stronger effect = higher value
Method in brief: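 Test compounds were added to cln2 rad14 yeast cultures; inhibition of growth was then determined by comparison with vehicle treatment.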

[5] = NCI Yeast Anticancer Drug Screen. Data for the bub3 strain (AID 167); conditions: S. cerevisiae bub3 mutant strain, at 50.0 µM, stronger effect = higher value
Method in brief: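 Growth of a checkpoint-deficient yeast mutant is measured after compound exposure. Values represent inhibition relative to vehicle.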

[6] = NCI Yeast Anticancer Drug Screen. Data for the mlh1 rad18 strain (AID 175); conditions: S. cerevisiae mlh1 rad18 strain growth inhibition; at 50.0 µM; stronger effect = higher value
Method in brief: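 Inhibition values reflect reduced growth of mutant yeast versus vehicle-treated controls following compound exposure; the mutations affect DNA damage repair.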

SMILES	growth inhibition [1]	growth inhibition [2] [%]	growth inhibition [3]	growth inhibition [4]	growth inhibition [5]	growth inhibition [6]
COC(=O)CCC(=O)NC1=C(NCc2ccccc2)C(=O)c2ccccc2C1=O	26.8%	12.8	31.1%	36%	38.9%	13.6%
Cc1cc(C)nc(NS(=O)(=O)c2ccc(NC(=O)c3cccc4c(Nc5ccc(S(=O)(=O)N=C(N)N)cc5)c5ccc(Cl)cc5nc34)cc2)n1	16.4%	23.3	27.2%	24.4%	13%	32.8%
CC1C(=O)C23CC1CCC2C12COC(O)C1C(C)(C)C(O)CC2OC3=O (stereo unspecified)	-10.4%	-5.95	-12.7%	17.1%	-43.6%	-16.4%
COC(=O)c1sc2c(=O)c(C(=O)OC)c(C(=O)OC)sc2c(=O)c1C(=O)OC	23.1%	27.4	54.3%	-1.1%	50.9%	38.6%
C=CCOC(=O)C1(O)c2ccccc2NC(=S)N1CC=C (stereo unspecified)	1.35%	7.4	5.2%	6.9%	10.3%	-0.8%
O=C(Cl)Cc1ccccc1[N+](=O)[O-]	14.5%	14.6	12.4%	6.55%	-20.4%	12.9%
COc1ccccc1C(=O)N/N=C/c1ccncc1	-2.85%	24.5	5.7%	-5.7%	20.2%	9.8%
c1ccc(C2OCC(OC3CCCCO3)CO2)cc1 (stereo unspecified)	-0.1%	-26.5	-24.6%	-5.1%	-9.45%	-2.15%
CCCCCOC(=S)S	-2.6%	11.8	32.7%	-12.1%	13.4%	29.9%
COc1ccc(C(=O)c2ccc(C)c3c(C)cccc23)cc1	4.5%	-9.55	4.9%	-16.6%	-7.9%	4.85%
Cn1cc(C(=O)c2ccccc2)c2ccccc2c1=O	41.5%	-4.4	23.8%	8.25%	31.9%	16.4%
COc1ccc(C(=O)OC2CCCC2)cc1	45.8%	6.95	39.5%	-9.5%	9.6%	24.7%
O=c1oc2ccccc2c(O)c1Cc1cccc(Cc2c(O)c3ccccc3oc2=O)c1	11.9%	5.05	4.9%	9.3%	-11.3%	5%
CC(=O)c1c(C)cc(C(C)(C)C)cc1C	18.4%	-1.1	12.8%	-0.55%	9.3%	13.8%
CCCCCCOC(=O)C[n+]1ccc(C(N)=O)cc1	2.45%	17.1	-15.2%	-14.8%	-18.8%	-1.9%
Cc1cc(C)c(/C(O)=C/C(=S)N2CCOCC2)c(C)c1	33.5%	14.1	43.1%	-33%	-15.3%	32.6%
CC(=O)NCC1OCC2OC(C)(C)OC12 (stereo unspecified)	3.35%	-5	-11.7%	-73.8%	-12.1%	-8.8%
O=C(CCn1[nH]c(=O)c(Cl)c(Cl)c1=O)NNC(=O)C[n+]1ccccc1	-4.2%	-8.9	-28.3%	34.2%	-7.05%	-25.1%
CN(C)c1nc(Cl)nc2c1ncn2-c1ccccc1	9.85%	-23.2	3.1%	-10.7%	-31.4%	-5.1%
CC(=O)OC1CCC2(C)C(=CCC3C2CCC2(C)/C(=N\NS(=O)(=O)c4ccc(C)cc4)CCC32)C1 (stereo unspecified)	63.7%	28.6	43.3%	-2.05%	40.3%	49.5%
C=C1C(=O)O[C@H]2C[C@@H]1C(=O)C/C(C)=C/CC/C(C)=C/CC[C@@]2(C)OCSC	18.9%	-5	39%	26.9%	9.85%	13.7%

SMILES	growth inhibition [1]	growth inhibition [2] [%]	growth inhibition [3]	growth inhibition [4]	growth inhibition [5]	growth inhibition [6]
O=NNc1ccc(-c2ccc(NN=O)cc2)cc1	19.4%	0.75	10.8%	10.2%	-10.1%	8.95%
CCC(=O)C(C)C(=O)CCC(=O)Nc1cc(Cl)ccc1Cl (stereo unspecified)	21.4%	18.5	18.6%	20.2%	18.1%	19.6%
CCOC(=O)C(C)(C)C(O)C(C)C (stereo unspecified)	20.7%	-18.8	-15.2%	48.4%	-12.7%	3.95%
O=C(/C=C\c1ccccc1)Nc1c(Cl)cc(Cl)cc1Cl	0.65%	10.5	9.05%	-8.75%	39.5%	23.3%
NNS(=O)(=O)c1cccc(S(=O)(=O)NN)c1	-13.9%	12.3	-3.2%	-4.25%	5.35%	5.3%
CN=C(N)N/N=C(\c1ccccc1)c1ccc(Cl)cc1	43.4%	11.6	43.1%	3.55%	34.6%	72.9% (active)
COc1ccc(/C=N/n2cnc3c(c2=O)S/C(=C2/SC(=S)N(c4ccc(C)cc4)C2=O)N3c2ccccc2)cc1	-29.5%	-57.2	-12.8%	-75%	-25.9%	-11.9%
CC(C)c1ccc(/C=C2\CCC/C(=C\c3ccc(C(C)C)cc3)C2=O)cc1	-6.7%	-17.1	9.5%	-12.2%	-20.4%	-3.5%
CC(C)CCOC(=O)C1C(=O)CC(c2ccccc2)C1c1ccccc1 (stereo unspecified)	11.1%	3.5	-6.35%	-0.15%	6%	6.25%
O=S(=O)(c1ccc(NC(=S)N2CCOCC2)cc1)N1CCCCC1	-3.45%	1.1	-10.1%	1.6%	-5.95%	8.65%
CCN(C(=S)Nc1cccc(OC)c1)c1ccccc1	-17.2%	-36.9	18%	-1.45%	-17.1%	-6.8%
N#CCCN(CCC#N)c1nc(-c2ccccc2)nc(N(CCC#N)CCC#N)n1	-1.95%	-16.6	-1.75%	0.9%	2.75%	15.1%
CC(C)(CO)NCC(O)CS(=O)(=O)O (stereo unspecified)	-30.8%	-16.6	-9%	-61%	4.25%	0.4%
CCC(=O)Oc1ccc(C(=O)O)cc1	6.2%	-10	-12.1%	-39.5%	-26.5%	1.45%
CC12CC3CC(C1)CC(NCCO)(C3)C2	-0.8%	-13.7	-14.3%	-83.7%	-5.45%	-4.35%
C/C(=C/C=C(c1ccccc1)c1ccccc1)C1CCC2C3CCC4CC5CCC4(C)C3(O5)C(=O)CC12C (stereo unspecified)	89.6% (active)	60.6	73% (active)	83% (active)	93.3% (active)	92.8% (active)
CC(C)(C)NC(NC(C)(C)C)=C(/C=C(/Cl)[N+](=O)[O-])[N+](=O)[O-]	-5.5%	-21.1	0.45%	-10.9%	15.9%	15.1%
CC12C3CC4C5CC(C(C53)[C@@H]1NCc1ccccc1)C42 (stereo partly specified)	44.8%	6.8	19.2%	35.4%	32.9%	21.9%
Cn1c([N+](=O)[O-])cnc1COc1ccc(OCc2ncc([N+](=O)[O-])n2C)cc1	4.45%	-20.1	-0.55%	27.6%	0.4%	-2.7%
COC1=C(N=[N+]=[N-])C(=O)c2ccccc2C1=O	38%	8.95	7.25%	-34.2%	-6.8%	16.1%
